Experimental findings from the supplement of paper PMC9446081 are described below.

± gives the standard deviation of the averaged measurements.

Common to all, as to test: relative enzymatic activity vs untreated control (fraction); higher = less inhibition
Details in all cases: 100 µM; incubation time: 2 h at 37 C

Test [1] concerns DNA gyrase. The method, then:
(§1)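 In vitro enzymatic inhibition assays (ProFoldin kits) for 12 purified essential E. coli enzymes or complexes, each treated with 218 active antibacterial compounds at 100 µM for 2 h at 37°C. Read-outs were fluorescence or absorbance (phosphate detection, dye binding), converted to activity via standard curves and expressed relative to untreated DMSO controls.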

Test [2] has as its target DNA helicase (UniProt P0ACB1). The method, then: as §1
The target of test [3] is DNA ligase (UniProt B1XA82). The method, then: as §1
The target in test [4] is DNA polymerase (UniProt P10443). The method, then: as §1
The target of test [5] is DNA primase (UniProt P0ABS7). The method, then: as §1
The target of test [6] is GlmU (UniProt A7ZTU1). The method, then: as §1
Test [7] concerns the target Guanlyate kinase (UniProt Q0TBG1). The method, then: as §1
The target of test [8] is MurA (UniProt Q3YX52). The method, then:
as §1

For test [9], the target named is T1, MurD (UniProt P14900).
T1 sequence (whole entry): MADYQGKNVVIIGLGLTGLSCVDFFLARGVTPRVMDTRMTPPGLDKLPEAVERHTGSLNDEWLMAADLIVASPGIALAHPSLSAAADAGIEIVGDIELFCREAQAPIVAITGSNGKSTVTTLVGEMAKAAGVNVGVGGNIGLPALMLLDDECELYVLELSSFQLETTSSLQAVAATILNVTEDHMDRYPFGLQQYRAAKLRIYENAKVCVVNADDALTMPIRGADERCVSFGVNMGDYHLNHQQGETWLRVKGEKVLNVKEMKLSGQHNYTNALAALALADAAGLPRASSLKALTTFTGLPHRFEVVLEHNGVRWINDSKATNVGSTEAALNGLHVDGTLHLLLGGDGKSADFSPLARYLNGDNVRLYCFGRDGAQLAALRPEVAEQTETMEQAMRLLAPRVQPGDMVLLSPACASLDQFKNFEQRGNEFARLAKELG
The method, then: as §1

For test [10], the target named is T2, MurF (UniProt P11880).
T2 sequence (whole entry): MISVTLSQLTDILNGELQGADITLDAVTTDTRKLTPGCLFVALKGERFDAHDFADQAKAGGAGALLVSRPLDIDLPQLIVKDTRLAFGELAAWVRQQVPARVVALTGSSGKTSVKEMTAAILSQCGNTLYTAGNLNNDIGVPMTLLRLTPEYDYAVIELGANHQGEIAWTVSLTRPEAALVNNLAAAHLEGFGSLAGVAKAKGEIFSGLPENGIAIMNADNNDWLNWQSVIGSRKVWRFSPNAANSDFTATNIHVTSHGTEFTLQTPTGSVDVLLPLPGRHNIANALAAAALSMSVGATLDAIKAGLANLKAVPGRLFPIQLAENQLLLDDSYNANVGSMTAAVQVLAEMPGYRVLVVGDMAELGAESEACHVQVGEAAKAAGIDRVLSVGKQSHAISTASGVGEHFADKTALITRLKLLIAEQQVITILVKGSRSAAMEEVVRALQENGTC
The method, then:
as §1

Test [11] concerns RNA polymerase. The method, then: as §1

Sequence of Guanlyate kinase (Q0TBG1 whole entry): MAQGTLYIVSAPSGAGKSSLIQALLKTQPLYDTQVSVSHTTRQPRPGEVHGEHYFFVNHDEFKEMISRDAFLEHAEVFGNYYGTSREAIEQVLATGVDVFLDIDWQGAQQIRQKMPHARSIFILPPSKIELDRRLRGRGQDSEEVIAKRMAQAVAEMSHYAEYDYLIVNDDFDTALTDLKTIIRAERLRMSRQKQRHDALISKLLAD
Sequence of DNA ligase (B1XA82 whole entry): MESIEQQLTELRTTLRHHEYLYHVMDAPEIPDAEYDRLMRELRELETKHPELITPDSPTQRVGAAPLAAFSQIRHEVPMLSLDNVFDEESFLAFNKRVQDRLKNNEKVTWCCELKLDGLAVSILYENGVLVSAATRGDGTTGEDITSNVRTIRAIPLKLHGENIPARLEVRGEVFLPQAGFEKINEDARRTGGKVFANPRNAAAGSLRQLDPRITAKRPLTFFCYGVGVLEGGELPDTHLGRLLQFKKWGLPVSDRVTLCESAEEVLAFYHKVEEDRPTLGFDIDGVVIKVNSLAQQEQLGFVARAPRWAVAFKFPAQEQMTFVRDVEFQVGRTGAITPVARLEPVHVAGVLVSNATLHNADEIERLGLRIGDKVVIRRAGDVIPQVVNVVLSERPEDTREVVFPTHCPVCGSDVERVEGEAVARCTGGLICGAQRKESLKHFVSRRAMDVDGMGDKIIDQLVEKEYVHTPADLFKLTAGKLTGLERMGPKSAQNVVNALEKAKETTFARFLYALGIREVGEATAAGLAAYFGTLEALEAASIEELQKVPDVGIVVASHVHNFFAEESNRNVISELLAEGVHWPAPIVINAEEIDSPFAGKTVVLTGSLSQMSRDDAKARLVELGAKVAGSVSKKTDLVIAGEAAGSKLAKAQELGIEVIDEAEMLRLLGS
Sequence of DNA helicase (P0ACB1 whole entry): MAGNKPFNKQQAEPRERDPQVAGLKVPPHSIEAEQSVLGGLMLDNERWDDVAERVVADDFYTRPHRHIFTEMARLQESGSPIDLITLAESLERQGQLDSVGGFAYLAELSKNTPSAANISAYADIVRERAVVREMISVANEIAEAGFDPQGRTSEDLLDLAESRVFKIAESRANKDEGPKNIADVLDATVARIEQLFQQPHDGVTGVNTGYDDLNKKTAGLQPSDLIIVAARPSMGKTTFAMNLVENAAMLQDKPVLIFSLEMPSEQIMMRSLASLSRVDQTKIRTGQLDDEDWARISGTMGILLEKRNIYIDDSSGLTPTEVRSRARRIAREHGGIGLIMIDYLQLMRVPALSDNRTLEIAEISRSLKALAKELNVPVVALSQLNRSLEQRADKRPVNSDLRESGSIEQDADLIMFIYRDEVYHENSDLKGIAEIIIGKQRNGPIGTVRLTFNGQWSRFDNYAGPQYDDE
Sequence of DNA polymerase (P10443 whole entry): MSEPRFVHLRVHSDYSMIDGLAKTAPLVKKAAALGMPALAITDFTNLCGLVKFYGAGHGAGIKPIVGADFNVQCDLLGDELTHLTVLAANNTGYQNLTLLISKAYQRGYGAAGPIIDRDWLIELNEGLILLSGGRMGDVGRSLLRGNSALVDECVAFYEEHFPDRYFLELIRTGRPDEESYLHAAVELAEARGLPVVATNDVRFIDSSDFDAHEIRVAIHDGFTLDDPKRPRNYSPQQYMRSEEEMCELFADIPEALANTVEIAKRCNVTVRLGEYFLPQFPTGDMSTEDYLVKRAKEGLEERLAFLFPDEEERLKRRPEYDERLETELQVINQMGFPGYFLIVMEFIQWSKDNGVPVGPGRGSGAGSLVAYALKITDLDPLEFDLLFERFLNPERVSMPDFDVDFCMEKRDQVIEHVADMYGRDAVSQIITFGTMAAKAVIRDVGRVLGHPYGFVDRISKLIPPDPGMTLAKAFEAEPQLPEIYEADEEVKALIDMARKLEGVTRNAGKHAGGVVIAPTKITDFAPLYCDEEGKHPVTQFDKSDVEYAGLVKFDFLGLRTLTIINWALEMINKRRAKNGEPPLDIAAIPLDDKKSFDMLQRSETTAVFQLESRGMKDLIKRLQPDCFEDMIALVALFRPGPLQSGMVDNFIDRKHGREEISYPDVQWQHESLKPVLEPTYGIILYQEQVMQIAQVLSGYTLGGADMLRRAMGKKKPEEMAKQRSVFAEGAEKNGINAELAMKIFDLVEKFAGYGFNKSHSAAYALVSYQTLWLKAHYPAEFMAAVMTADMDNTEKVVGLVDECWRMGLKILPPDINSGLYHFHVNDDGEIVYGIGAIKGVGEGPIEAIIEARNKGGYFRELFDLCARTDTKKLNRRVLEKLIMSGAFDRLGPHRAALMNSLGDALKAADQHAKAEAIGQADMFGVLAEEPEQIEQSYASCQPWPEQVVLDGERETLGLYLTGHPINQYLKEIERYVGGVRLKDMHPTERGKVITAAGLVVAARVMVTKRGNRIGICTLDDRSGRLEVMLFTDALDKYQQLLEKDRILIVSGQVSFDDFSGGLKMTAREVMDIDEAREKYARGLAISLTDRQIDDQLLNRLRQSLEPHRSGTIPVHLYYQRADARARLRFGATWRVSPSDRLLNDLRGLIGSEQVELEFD
Sequence of DNA primase (P0ABS7 whole entry): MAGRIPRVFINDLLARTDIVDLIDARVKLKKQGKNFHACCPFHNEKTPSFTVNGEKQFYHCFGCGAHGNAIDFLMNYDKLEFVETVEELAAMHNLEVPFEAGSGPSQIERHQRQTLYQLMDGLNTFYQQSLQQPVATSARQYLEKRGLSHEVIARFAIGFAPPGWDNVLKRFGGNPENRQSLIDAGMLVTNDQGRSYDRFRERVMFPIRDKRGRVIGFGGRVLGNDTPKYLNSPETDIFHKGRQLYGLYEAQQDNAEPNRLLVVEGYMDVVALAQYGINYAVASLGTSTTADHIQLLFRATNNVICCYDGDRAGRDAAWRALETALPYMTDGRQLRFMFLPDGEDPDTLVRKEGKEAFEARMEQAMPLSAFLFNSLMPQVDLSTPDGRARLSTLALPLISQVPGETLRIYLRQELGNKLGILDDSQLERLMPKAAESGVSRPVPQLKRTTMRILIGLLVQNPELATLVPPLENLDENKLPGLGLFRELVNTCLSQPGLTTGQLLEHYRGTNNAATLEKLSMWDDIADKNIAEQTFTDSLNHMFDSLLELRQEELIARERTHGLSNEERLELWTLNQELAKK
Sequence of MurA (Q3YX52 whole entry): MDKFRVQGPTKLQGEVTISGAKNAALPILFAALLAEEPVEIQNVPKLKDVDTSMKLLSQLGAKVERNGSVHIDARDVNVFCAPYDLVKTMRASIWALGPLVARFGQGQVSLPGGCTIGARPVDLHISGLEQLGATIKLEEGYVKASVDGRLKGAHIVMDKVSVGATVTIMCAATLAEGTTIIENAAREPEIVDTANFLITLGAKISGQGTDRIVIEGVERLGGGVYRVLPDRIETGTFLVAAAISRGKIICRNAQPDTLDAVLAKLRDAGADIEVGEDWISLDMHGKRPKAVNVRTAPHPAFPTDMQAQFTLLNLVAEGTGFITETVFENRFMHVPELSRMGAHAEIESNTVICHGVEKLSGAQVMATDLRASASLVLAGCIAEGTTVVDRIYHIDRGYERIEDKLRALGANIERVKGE
Sequence of GlmU (A7ZTU1 whole entry, looked up): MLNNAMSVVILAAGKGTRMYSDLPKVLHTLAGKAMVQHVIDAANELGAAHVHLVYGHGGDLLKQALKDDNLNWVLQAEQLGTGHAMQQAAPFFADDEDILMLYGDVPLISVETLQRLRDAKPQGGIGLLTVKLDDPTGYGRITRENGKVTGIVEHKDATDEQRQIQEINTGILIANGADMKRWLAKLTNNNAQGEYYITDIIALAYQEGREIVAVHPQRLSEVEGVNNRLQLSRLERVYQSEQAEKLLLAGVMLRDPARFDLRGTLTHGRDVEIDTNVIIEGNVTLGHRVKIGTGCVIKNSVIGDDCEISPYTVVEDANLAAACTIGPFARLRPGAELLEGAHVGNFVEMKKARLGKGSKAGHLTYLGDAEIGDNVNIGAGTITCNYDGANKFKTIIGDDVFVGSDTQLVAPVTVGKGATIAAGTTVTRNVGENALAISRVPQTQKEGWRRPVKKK

As for `CON=C(C(=O)NC1C(=O)N2C(C(=O)[O-])=C(COC(N)=O)CSC12)c1ccco1.[Na+]` (stereo not drawn), the relative enzymatic activity amounted to 1.06 ± 0.11 in [1]; 0.47 ± 0.024 in test [2]; 1.36 ± 0.18 in test [3]; 1.12 ± 0.2 in [4]; 0.69 ± 0.18 in test [5]; 1.12 ± 0.054 in [6]. The relative enzymatic activity in test [7] turned out to be 0.9 ± 0.019; in test [8], 0.117 ± 0.034; in test [9], 0.72 ± 0.49; in test [10], 1.02 ± 0.23; in [11], 0.866 ± 0.088.

Turning to `CNC1C(O)C(NC)C2OC3(O)C(=O)CC(C)OC3OC2C1O.Cl.Cl` (stereo not drawn), the relative enzymatic activity in test [1] is 0.963 ± 0.22; in [2], 0.484 ± 0.0079; in [3] it was 1.07 ± 0.22; in test [4], 1.35 ± 0.45; in test [5], 0.693 ± 0.19; in test [6], 1.02 ± 0.015. The relative enzymatic activity in test [7] was 0.421 ± 0.021; in test [8], 0.4888 ± 0.0032; in test [9], 0.533 ± 0.35; in [10] it was 0.898 ± 0.16; in test [11], 0.871 ± 0.064.

Turning to `COC12C(COC(N)=O)C3=C(C(=O)C(C)=C(N)C3=O)N1CC1NC12` (stereo not drawn), the relative enzymatic activity in test [1] is 1.01 ± 0.063; in test [2] it was 0.964 ± 0.15; in test [3], 1.03 ± 0.025; in test [4], 1.31 ± 0.47; in test [5], 0.728 ± 0.2; in [6] it was 1.02 ± 0.018. For the same compound, the relative enzymatic activity worked out at 1.05 ± 0.032 in [7]; 0.264 ± 0.12 in test [8]; 0.589 ± 0.41 in test [9]; 1.01 ± 0.23 in [10]; 0.882 ± 0.01 in test [11].

For `Nc1c2ccccc2nc2ccccc12`, the relative enzymatic activity worked out at 0.766 ± 0.37 in [1]; 0.595 ± 0.097 in [2]; 0.519 ± 0.092 in [3]; 1.01 ± 0.28 in test [4]; 0.573 ± 0.14 in test [5]; 0.933 ± 0.059 in [6]. Further, the relative enzymatic activity in test [7] was determined as 0.3108 ± 0.001; in [8], 0.74 ± 0.14; in test [9] it was 0.589 ± 0.38; in test [10] it was 0.94 ± 0.25; in test [11] it was 0.505 ± 0.016.

Regarding `NC(=O)NN=Cc1ccc([N+](=O)[O-])o1`, the relative enzymatic activity in test [1] is 0.958 ± 0.23; in [2], 0.58 ± 0.06; in test [3] it was 1.11 ± 0.018; in test [4], 1.32 ± 0.48; in test [5], 0.739 ± 0.24; in test [6], 0.955 ± 0.085. For the same compound, the relative enzymatic activity in test [7] amounted to 0.897 ± 0.13; in test [8] it was 0.491 ± 0.15; in [9], 0.559 ± 0.37; in test [10] it was 0.933 ± 0.28; in [11], 0.8 ± 0.09.

For `CN(C)CCC=C1c2ccccc2COc2ccc(CC(=O)O)cc21.Cl`, the relative enzymatic activity in test [1] was determined as 0.496 ± 0.7; in [2] it was 0.368 ± 0.047; in test [3] it was 0.922 ± 0.04; in [4], 1.08 ± 0.18; in test [5] it was 0.755 ± 0.041; in test [6] it was 0.899 ± 0.041. In addition, the relative enzymatic activity in [7] was 0.935 ± 0.11; in [8], 0.616 ± 0.29; in [9], 0.566 ± 0.38; in [10] it was 1.1 ± 0.024; in test [11], 0.7995 ± 0.0059.

Turning to `CON=C(C(=O)NC1C(=O)N2C(C(=O)O)=C(CSC(=O)c3ccco3)CSC12)c1csc(N)n1.Cl` (stereo not drawn), the relative enzymatic activity was 0.933 ± 0.033 in test [1]; 0.388 ± 0.053 in test [2]; 1.07 ± 0.033 in [3]; 0.476 ± 0.67 in test [4]; 0.657 ± 0.15 in test [5]; 0.844 ± 0.063 in [6]. Besides, the relative enzymatic activity in [7] is 0.949 ± 0.12; in test [8], 0.0647 ± 0.013; in [9] it was 0.551 ± 0.37; in test [10], 0.95 ± 0.2; in test [11], 0.832 ± 0.051.

With `CNC1C(OC2C(OC3C(O)C(O)C(NC(=N)N)C(O)C3NC(=N)N)OC(C)C2(O)CO)OC(CO)C(O)C1O.O=S(=O)(O)O` (stereo not drawn), the relative enzymatic activity in test [1] came to 0.78 ± 0.53; in test [2], 0.565 ± 0.13; in [3], 1.11 ± 0.19; in [4], 1.38 ± 0.47; in [5], 0.716 ± 0.22; in test [6] it was 0.982 ± 0.09. For the same compound, the relative enzymatic activity in [7] is 1.02 ± 0.063; in test [8] it was 0.635 ± 0.0086; in test [9], 0.65 ± 0.44; in test [10], 0.944 ± 0.15; in test [11] it was 0.953 ± 0.083.

Regarding `C=C1c2cccc(O)c2C(=O)[C@@H]2C(=O)[C@]3(O)C(=O)[C@@H](C(N)=O)C(=O)[C@@H](N(C)C)[C@@H]3[C@@H](O)[C@H]12`, the relative enzymatic activity in test [1] was determined as 0.554 ± 0.29; in test [2] it was 0.33 ± 0.051; in test [3], 0.848 ± 0.095; in test [4], 1.04 ± 0.31; in test [5], 0.707 ± 0.056; in test [6], 1.03 ± 0.018. Further, the relative enzymatic activity came to 0.679 ± 0.018 in test [7]; 0.0871 ± 0.016 in test [8]; 0.638 ± 0.46 in test [9]; 1.06 ± 0.24 in [10]; 0.619 ± 0.015 in test [11].

For the compound `CN(C)c1cc(CNCC(C)(C)C)c(O)c2c1C[C@H]1C[C@H]3[C@H](N(C)C)C(=O)[C@H](C(N)=O)C(=O)[C@@]3(O)C(=O)[C@@H]1C2=O`, the relative enzymatic activity in test [1] turned out to be 0.256 ± 0.0049; in test [2] it was 0.355 ± 0.04; in [3], 0.862 ± 0.018; in [4], 1.09 ± 0.3; in [5] it was 0.671 ± 0.07; in [6], 0.9877 ± 0.0037. Further, the relative enzymatic activity in [7] was 0.49613 ± 0.0003; in test [8] it was 0.133 ± 0.025; in test [9], 0.578 ± 0.38; in test [10] it was 1.23 ± 0.068; in test [11], 0.289 ± 0.1.

As to `CN[C@@H]1[C@H](O[C@H]2[C@H](O[C@@H]3[C@@H](O)[C@H](O)[C@@H](NC(=N)N)[C@H](O)[C@H]3NC(=N)N)O[C@@H](C)[C@]2(O)CO)O[C@@H](CO)[C@H](O)[C@H]1O.CN[C@@H]1[C@H](O[C@H]2[C@H](O[C@@H]3[C@@H](O)[C@H](O)[C@@H](NC(=N)N)[C@H](O)[C@H]3NC(=N)N)O[C@@H](C)[C@]2(O)CO)O[C@@H](CO)[C@H](O)[C@H]1O`, the relative enzymatic activity in [1] worked out at 0.527 ± 0.36; in [2] it was 0.498 ± 0.089; in [3] it was 1.09 ± 0.32; in test [4], 1.08 ± 0.055; in [5], 0.853 ± 0.0042; in test [6], 1.001 ± 0.0056. For the same compound, the relative enzymatic activity in test [7] amounted to 0.983 ± 0.047; in [8] it was 0.803 ± 0.02; in test [9] it was 0.922 ± 0.86; in test [10] it was 0.524 ± 0.73; in test [11], 0.481 ± 0.52.

For `CCN1CCN(C(=O)NC(C(=O)NC2C(=O)N3C2SC(C)(C)C3C(=O)[O-])c2ccccc2)C(=O)C1=O.[Na+]` (stereo not drawn), the relative enzymatic activity in test [1] worked out at 0.801 ± 0.4; in [2] it was 0.634 ± 0.2; in test [3] it was 1.1 ± 0.11; in [4], 1.32 ± 0.43; in [5], 0.757 ± 0.24; in test [6], 0.886 ± 0.12. In addition, the relative enzymatic activity in test [7] amounted to 0.965 ± 0.12; in [8] it was 0.612 ± 0.16; in test [9], 0.587 ± 0.41; in test [10], 0.938 ± 0.29; in test [11], 0.916 ± 0.077.

For `CCn1nc(C(=O)O)c(=O)c2cc3c(cc21)OCO3`, the relative enzymatic activity in [1] is 0.136 ± 0.013; in test [2] it was 0.479 ± 0.042; in test [3], 1.093 ± 0.01; in test [4], 1.29 ± 0.3; in [5], 0.744 ± 0.21; in test [6], 0.99 ± 0.077. Also, the relative enzymatic activity in test [7] is 1.013 ± 0.0046; in test [8] it was 0.762 ± 0.17; in test [9], 0.61 ± 0.41; in [10] it was 0.86 ± 0.028; in test [11] it was 0.929 ± 0.051.
